# Assay results published in the supplement of paper PMC8728848.
# The sample as a whole holds a higher share of the strongest signals than the screen did.
# Assays:
# Assay in all cases: glycan array binding signal (z-score within array); higher = stronger binding
# Conditions in all cases: glycan notation: IUPAC condensed, linker removed
# [1] = molecular target: Fuc(a1-2)Gal(b1-4)GlcNAc(b1-2)Man
# How it was run: (§1)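 The Consortium for Functional Glycomics database supplied 3228 glycan arrays, of which those lacking an available protein sequence were dropped. The binding signal, a within-array Z-score, was averaged across arrays of the same protein sequence and across linkers. Negative scores can be read as non-binding.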
# [2] = molecular target: Fuc(a1-2)[Gal(a1-3)]Gal(b1-3)GalNAc(b1-3)Gal(a1-4)Gal(b1-4)Glc
# How it was run: as §1
# [3] = molecular target: Fuc(a1-2)[GalNAc(a1-3)]Gal(b1-4)GlcNAc(b1-2)Man(a1-3)[Fuc(a1-2)[GalNAc(a1-3)]Gal(b1-4)GlcNAc(b1-2)Man(a1-6)]Man(b1-4)GlcNAc(b1-4)[Fuc(a1-6)]GlcNAc
# How it was run: as §1
# [4] = molecular target: Fuc(a1-3)[Gal3S(b1-4)]Glc
# How it was run: as §1
# [5] = molecular target: Fuc(a1-3)[GalNAc(b1-4)]GlcNAc6S
# How it was run: as §1
# Fuc(b1-3)GlcNAc = molecular target: Fuc(b1-3)GlcNAc
# How it was run: as §1
# [6] = molecular target: Gal(a1-3)Gal(b1-4)GlcNAc(b1-2)Man(a1-3)[Gal(a1-3)Gal(b1-4)GlcNAc(b1-2)Man(a1-6)]Man(b1-4)GlcNAc(b1-4)GlcNAc
# How it was run: as §1
# [7] = molecular target: Gal(a1-3)Gal(b1-4)[Fuc(a1-3)]GlcNAc(b1-2)Man(a1-3)[Gal(a1-3)Gal(b1-4)[Fuc(a1-3)]GlcNAc(b1-2)Man(a1-6)]Man(b1-4)GlcNAc(b1-4)GlcNAc
# How it was run: as §1
# [8] = molecular target: Gal(a1-4)Gal(b1-3)GlcNAc(b1-2)Man(a1-3)[Gal(a1-4)Gal(b1-3)GlcNAc(b1-2)Man(a1-6)]Man(b1-4)GlcNAc(b1-4)GlcNAc
# How it was run: as §1
# [9] = molecular target: Gal(a1-4)Gal(b1-4)GlcNAc(b1-2)Man(a1-3)[Gal(a1-4)Gal(b1-4)GlcNAc(b1-2)Man(a1-6)]Man(b1-4)GlcNAc(b1-4)GlcNAc
# How it was run: as §1
# Gal(b1-3)GalNAc = molecular target: Gal(b1-3)GalNAc
# How it was run: as §1
# [10] = molecular target: Gal(b1-3)GalNAc(b1-4)Gal(b1-4)Glc
# How it was run: as §1
# [11] = molecular target: Gal(b1-3)GlcNAc(a1-3)Gal(b1-4)GlcNAc
# How it was run: as §1
# Gal(b1-3)GlcNAc(b1-2)Man = molecular target: Gal(b1-3)GlcNAc(b1-2)Man
# How it was run: as §1
# [12] = molecular target: Gal(b1-3)GlcNAc(b1-2)Man(a1-3)[Gal(b1-3)GlcNAc(b1-2)Man(a1-6)]Man(b1-4)GlcNAc(b1-4)GlcNAc
# How it was run: as §1
# [13] = molecular target: Gal(b1-3)GlcNAc(b1-3)Gal(b1-3)GlcNAc
# How it was run: as §1
# [14] = molecular target: Gal(b1-4)GalNAc(a1-3)[Fuc(a1-2)]Gal(b1-4)GlcNAc
# How it was run: as §1
# [15] = molecular target: Gal(b1-4)GlcNAc(b1-2)Man(a1-3)[Gal(b1-4)GlcNAc(b1-2)Man(a1-6)]Man(b1-4)GlcNAc(b1-4)GlcNAc
# How it was run: as §1
# [16] = molecular target: Gal(b1-4)GlcNAc(b1-2)Man(a1-3)[GlcNAc(b1-2)Man(a1-6)]Man(b1-4)GlcNAc(b1-4)GlcNAc
# How it was run: as §1
# [17] = molecular target: Gal(b1-4)GlcNAc(b1-2)Man(a1-3)[Man(a1-6)]Man(b1-4)GlcNAc(b1-4)GlcNAc
# How it was run: as §1
# [18] = molecular target: Gal(b1-4)GlcNAc(b1-2)Man(a1-6)[GlcNAc(b1-2)Man(a1-3)]Man(b1-4)GlcNAc(b1-4)GlcNAc
# How it was run: as §1
# [19] = molecular target: Gal(b1-4)GlcNAc(b1-3)Gal(b1-4)GlcNAc(b1-2)[Gal(b1-4)GlcNAc(b1-3)Gal(b1-4)GlcNAc(b1-6)]Man(a1-6)[Gal(b1-4)GlcNAc(b1-3)Gal(b1-4)GlcNAc(b1-2)Man(a1-3)]Man(b1-4)GlcNAc(b1-4)[Fuc(a1-6)]GlcNAc
# How it was run: as §1
# [20] = molecular target: Gal(b1-4)GlcNAc(b1-3)Gal(b1-4)GlcNAc(b1-3)[Gal(b1-4)GlcNAc(b1-3)Gal(b1-4)GlcNAc(b1-6)]GalNAc
# How it was run: as §1
# Gal4S(b1-4)GlcNAc = molecular target: Gal4S(b1-4)GlcNAc
# How it was run: as §1
# Gal6S(b1-4)Glc6S = molecular target: Gal6S(b1-4)Glc6S
# How it was run: as §1
# GalNAc(a1-3)Gal = molecular target: GalNAc(a1-3)Gal
# How it was run: as §1
# [21] = molecular target: GalNAc(a1-3)GalNAc(b1-3)Gal(a1-4)Gal(b1-4)Glc
# How it was run: as §1
# [22] = molecular target: GalNAc(b1-4)GlcNAc(b1-2)Man(a1-3)[GalNAc(b1-4)GlcNAc(b1-2)Man(a1-6)]Man(b1-4)GlcNAc(b1-4)GlcNAc
# How it was run: as §1
# GalNAc3S(b1-4)GlcNAc = molecular target: GalNAc3S(b1-4)GlcNAc
# How it was run: as §1
# GalNAc6S(b1-4)GlcNAc = molecular target: GalNAc6S(b1-4)GlcNAc
# How it was run: as §1
# [23] = molecular target: Glc(a1-6)Glc(a1-6)Glc(a1-6)Glc
# How it was run: as §1
binder,measurement,setting,value
GNL (Galanthus nivalis) (protein) MGHHHHHHHHYGTLENGHWLMVGMSIFSKDRTVELRMQDDGKLAIYYNDHCAWQSTAQQVNNAKGAVMQGDGNFCIYDKNGKATWHTNTAAPSGDSHTFVSVQDDGNLVLYKNNGATPIWSSKSNK,glycan array binding signal (z-score),[1],-0.231
same,glycan array binding signal (z-score),[2],-0.172
same,glycan array binding signal (z-score),[3],-0.207
same,glycan array binding signal (z-score),[4],-0.237
same,glycan array binding signal (z-score),[5],-0.181
same,glycan array binding signal (z-score),Fuc(b1-3)GlcNAc,-0.156
same,glycan array binding signal (z-score),[6],3.44
same,glycan array binding signal (z-score),[7],-0.054
same,glycan array binding signal (z-score),[8],4.92
same,glycan array binding signal (z-score),[9],5.71
same,glycan array binding signal (z-score),Gal(b1-3)GalNAc,-0.233
same,glycan array binding signal (z-score),[10],-0.061
same,glycan array binding signal (z-score),[11],-0.174
same,glycan array binding signal (z-score),Gal(b1-3)GlcNAc(b1-2)Man,-0.16
same,glycan array binding signal (z-score),[12],4.54
same,glycan array binding signal (z-score),[13],-0.228
same,glycan array binding signal (z-score),[14],-0.257
same,glycan array binding signal (z-score),[15],4.76
same,glycan array binding signal (z-score),[16],3.92
same,glycan array binding signal (z-score),[17],10.9
same,glycan array binding signal (z-score),[18],7.59
same,glycan array binding signal (z-score),[19],-0.241
same,glycan array binding signal (z-score),[20],-0.222
same,glycan array binding signal (z-score),Gal4S(b1-4)GlcNAc,-0.212
same,glycan array binding signal (z-score),Gal6S(b1-4)Glc6S,-0.207
same,glycan array binding signal (z-score),GalNAc(a1-3)Gal,-0.25
same,glycan array binding signal (z-score),[21],-0.305
same,glycan array binding signal (z-score),[22],-0.248
same,glycan array binding signal (z-score),GalNAc3S(b1-4)GlcNAc,-0.219
same,glycan array binding signal (z-score),GalNAc6S(b1-4)GlcNAc,-0.21
same,glycan array binding signal (z-score),[23],-0.121
